Screening data from PubChem.
This excerpt belongs to a sample that is enriched for hits.
Cruzain Triton – inhibitors of Trypanosoma cruzi cruzain with detergent. P25779. purified cruzain, Z-FR-AMC fluorescence, 0.01% Triton. Potency, µM, inactives show max response, negative = inhibition, hits mostly inhibitors. hit rate 0.43% among 200,000. AID 1478;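 also: plate controls were neutral wells for no effect and buffer without enzyme for full effect; nearly all actives have a fitted effect of over 40% in size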
Target sequence (P25779 123-467 limits assumed): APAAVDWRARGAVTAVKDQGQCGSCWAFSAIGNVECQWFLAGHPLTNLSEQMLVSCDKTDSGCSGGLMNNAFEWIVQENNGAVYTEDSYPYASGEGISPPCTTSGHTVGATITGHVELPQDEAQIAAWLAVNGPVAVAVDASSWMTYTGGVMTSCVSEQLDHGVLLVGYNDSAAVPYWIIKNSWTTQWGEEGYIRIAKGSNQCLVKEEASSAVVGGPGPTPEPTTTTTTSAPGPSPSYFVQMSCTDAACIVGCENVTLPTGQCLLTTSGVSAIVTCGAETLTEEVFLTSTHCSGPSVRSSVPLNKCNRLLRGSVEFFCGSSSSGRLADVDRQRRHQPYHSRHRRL
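15 min RT preincubation of 1.5 nM cruzain with compound, then 2 uM Z-FR-AMC added; kinetic AMC fluorescence, 60 s delta. Triton X-100 0.01%, pH 5.5.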
Cruzain inh noDet – cruzain (T. cruzi) inhibition without detergent. purified cruzain, Z-FR-AMC fluorescence, no detergent. Potency, µM, inactives show max response, negative = inhibition, actives largely listed as inhibitors. hit rate 2.3% among 200,000;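 also: plate controls were enzyme without inhibitor for no effect and buffer without enzyme for full effect; nearly all actives have a fitted effect of over 40% in size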
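Purified cruzain at 1.5 nM, pre-incubated 15 min with compound at room temperature in 100 mM sodium acetate pH 5.5, 5 mM DTT, 0.00005% Triton X-100. Reaction started with 2 uM Z-FR-AMC; AMC fluorescence increase over 60 s gives rate.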
Giardia FBPA inh-1 – Giardia lamblia aldolase inhibition | A8B2U2 | purified Giardia FBPA | Potency, µM (titrated, usually from 59.6 µM), without a hit: at the top dose activity, negative = inhibition, usual class: inhibitors | hit rate 0.71% among 290,000; also: nearly all actives have a fitted effect of over 55% in size
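Giardia FBPA (40 nM reagent) was preincubated 10 min at RT with compound (up to 57.5 uM final), then substrate plus GAPDH/TPI/NAD/arsenate coupling system with diaphorase/resazurin was added; resorufin fluorescence (525/598 nm) was read after 20 min.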
Giardia growth – inhibitors of Giardia lamblia growth | Potency, µM (series often up to 57.5 µM), for inactives: at the highest dose activity change, negative = inhibition, most hits filed as inhibitors | hit rate 5% among 1,500 | Giardia lamblia trophozoite growth inhibition | AID 2785 | shares compounds with Giardia FBPA inh-1;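 also: trophozoites exposed to compound for 48 h at 37 °C; nearly all actives have a fitted effect of over 70% in size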
Mammal cell tox – counter-screen for Giardia aldolase inhibitors: mammalian cell toxicity. shares compounds with Giardia FBPA inh-1. mammalian cell viability counter-screen, qHTS. Potency, µM (doses to about 57.5 µM), inactives show at the highest dose viability change, negative = toxicity, hits mostly inhibitors. hit rate 4% among 1,500. AID 2786;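 also: Chinese hamster ovary cells used as mammalian cytotoxicity surrogate; viability measured as cellular ATP by luminescence; compound exposure lasted 48 h before reading; nearly all actives have a fitted effect of over 60% in size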
Giardia FBPA inh-2 – confirmation of Giardia fructose-bisphosphate aldolase inhibitors | Potency, µM (highest dose often 57.5 µM), without a hit: at the top dose activity change, negative = inhibition, most hits filed as inhibitors | hit rate 5% among 1,500 | purified Giardia aldolase enzyme activity, qHTS | shares compounds with Giardia FBPA inh-1; also: nearly all actives have a fitted effect of over 45% in size
Rabbit aldolase – blocks rabbit muscle aldolase in Giardia aldolase selectivity test; AID 2794; shares compounds with Giardia FBPA inh-1; Potency, µM (doses to about 57.5 µM), inactives show top-dose activity, negative = inhibition, hits mostly inhibitors; hit rate 4% among 1,500; Rabbit muscle FBPA enzyme inhibition, selectivity counter-screen; also: nearly all actives have a fitted effect of over 60% in size
Target sequence (P00883 whole entry, looked up): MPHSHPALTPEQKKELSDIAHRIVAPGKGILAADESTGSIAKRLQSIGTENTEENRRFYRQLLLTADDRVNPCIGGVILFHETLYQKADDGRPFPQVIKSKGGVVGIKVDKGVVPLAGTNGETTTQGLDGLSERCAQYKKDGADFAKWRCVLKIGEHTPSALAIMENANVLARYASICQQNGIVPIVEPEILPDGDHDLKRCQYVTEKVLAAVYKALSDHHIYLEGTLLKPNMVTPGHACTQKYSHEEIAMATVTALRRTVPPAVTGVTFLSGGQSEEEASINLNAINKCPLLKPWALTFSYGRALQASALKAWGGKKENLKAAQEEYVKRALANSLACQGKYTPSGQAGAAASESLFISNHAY
GAPDH counter – GAPDH inhibition flagged for Giardia aldolase hits | shares compounds with Giardia FBPA inh-1 | Potency, µM (titrated, usually from 57.5 µM), for the others: at the highest dose activity change, negative = inhibition, hits mostly inhibitors | hit rate 6% among 1,500 | GAPDH coupling enzyme counterscreen, biochemical, qHTS; also: nearly all actives have a fitted effect of over 55% in size
Numbers without * were called inactive; ? = inconclusive; . = not tested or not shown; [ ] = remark or other dose. Calls follow the shape of the dose curve; as a rule, active = well fitted curve in the direction sought with a large enough effect; inconclusive = small, poorly fitted or top-dose-only effect, or another doubt; inactive = no such curve, though single readings can be large; an effect the other way counts as inactive or inconclusive. Unless noted, % is scaled to controls: 0 for no effect and ±100 for the full control effect; potency is read from the fitted curve at half-maximal effect.

SMILES	Cruzain Triton	Cruzain inh noDet	Giardia FBPA inh-1	Giardia growth	Mammal cell tox	Giardia FBPA inh-2	Rabbit aldolase	GAPDH counter
CS(=O)(=O)N1CCN(c2nc(-c3ccc(F)cc3)cs2)CC1	-2%	-1%	-1%	.	.	.	.	.
COC(=O)Cc1cc(=O)[nH]c(Nc2nc3ccccc3o2)n1	2%	11%	0%	.	.	.	.	.
CCOC(=O)C1=C(O)/C(=C/c2ccc(CNC(=O)C(=O)Nc3ccc(C)cc3)o2)N=C1C	-21%	26%	4.5µM*	?	?	-28%	-13%	6%
COc1ccc(OCc2nn[nH]n2)cc1	.	.	25µM*	?	-6%	12%	7%	22%
COC(=O)c1c(NC(=O)c2c(C)noc2C)sc2c1CCCCCC2	5%	-4%	0%	.	.	.	.	.
CC1CCN(c2oc(Cc3cccc4ccccc34)nc2C#N)CC1	2%	-3%	6%	.	.	.	.	.
NC(=S)N/N=C/c1ccc(C(F)(F)F)cc1	-26%	?	?	.	.	.	.	.
CC(C)(C)C(=O)Cn1c(=O)n(-c2ccccc2)c(=O)c2c3c(sc21)CCC3	-5%	-9%	.	.	.	.	.	.
CC(C)(C)c1ccc(-c2noc(CCC(=O)Nc3cccc(Cl)c3)n2)cc1	-5%	?	.	.	.	.	.	.
Cc1cc(C)c(NC(=S)NCCCSC2CCCCC2)c(C)c1	.	.	16µM*	?	14%	9%	16%	-1%
O=c1cc(CN2CCN(Cc3ccccc3)CC2)c2ccc(O)c(O)c2o1	.	.	18µM*	-28%	-28%	?	?	-24%
Cc1ccc(C(=O)N2CCCN(c3nc4cc5c(cc4cc3C#N)OCO5)CC2)cc1	.	.	-17%	.	.	.	.	.
C=CCNC(=S)N1CCN(Cc2ccc3c(c2)OCO3)CC1	.	.	7.1µM*	-26%	6%	-8%	9%	-6%
CCCN1CCN(CC(=O)Nc2nncs2)CC1	.	.	4.5µM*	9%	-8%	7%	9%	14%
Cc1ccc(NC(=O)c2sc3nc[nH]c(=O)c3c2C)cc1C	-5%	18%	.	.	.	.	.	.
Cc1cc(=O)c(C(=O)O)nn1-c1cccc(C(F)(F)F)c1	.	.	-3%	.	.	.	.	.
Cc1cccc(OCc2nn[nH]n2)c1C	.	.	14µM*	26%	-4%	4%	13%	16%
CCc1cc(-c2n[nH]c(=S)n2N)n(C)n1	0%	7%	10µM*	?	0%	1%	1%	8%
CCc1cccc(NC(=O)CN2C(=O)COc3ccc(S(=O)(=O)Nc4ccccc4)cc32)c1	-7%	-29%	.	.	.	.	.	.
O=C(Nc1cc(Sc2ccccn2)cc([N+](=O)[O-])c1)c1cccc(Cl)c1	-7%	?	-20%	.	.	.	.	.
O=C(N/N=C/c1c(O)n(-c2ccccc2)c(=O)[nH]c1=O)c1ccncc1	-10%	2%	0%	.	.	.	.	.
CC(C)(C)c1cc(C(=S)N2CCN(CCO)CC2)cc(C(C)(C)C)c1O	-1%	7%	10µM*	-4%[10.4 µM]	-4%	-12%	?	?
CCOC(=O)Cc1csc(NC(=S)NC(=O)c2cc(OC)c(OC)c(OC)c2)n1	.	.	20µM*	-27%	-7%	-11%	-3%	2%
O=C1CC(c2ccccc2)Cc2[nH]c(=O)c(C(=O)Nc3cccc(F)c3)cc21 (stereo not drawn)	0%	5%	.	.	.	.	.	.
COc1ccc(CN2CCN(Cc3ccccc3F)CC2)cc1	.	.	16µM*	16%	-3%	-1%	9%	1%
SMILES	Cruzain Triton	Cruzain inh noDet	Giardia FBPA inh-1	Giardia growth	Mammal cell tox	Giardia FBPA inh-2	Rabbit aldolase	GAPDH counter
CCOc1ccc(OCC)c(NC(=O)Cn2nc(CC)n3c(cc4sccc43)c2=O)c1	1%	6%	.	.	.	.	.	.
Cc1ccc(C2=Nc3ccccc3N(CC(=O)Nc3ccccc3F)C(=O)C2)cc1C	-8%	-21%	.	.	.	.	.	.
O=C(Nc1cccc(C(=O)N2CCN(c3ccc(F)cc3)CC2)c1)c1nsc2ccccc12	-2%	?	.	.	.	.	.	.
Cc1cc(N2CCCCC2)nc2ccc(NC(=O)/C=C/c3ccccc3OC(C)C)cc12	-16%	?	.	.	.	.	.	.
O=C(CN1CCOCC1)Nc1nc2ccc(Cl)cc2s1	.	.	6.3µM*	-5%	-20%	5%	8%	7%
Cc1ccccc1N/C(=N/S(=O)(=O)c1ccccc1)c1ccc(F)cc1	.	.	0%	.	.	.	.	.
CC(=O)Nc1ccc(-c2ccc(NC(C)=O)c(O)c2)cc1O	.	.	-29%	-5%[38.3 µM]	-19%	2.6µM*	-26%	?
CCn1cc(C(=O)NCc2ccc(Cl)cc2)c(=O)c2cc(S(=O)(=O)N(C)C3CCCCC3)ccc21	-2%	-16%	.	.	.	.	.	.
C/C(=N\NC(=O)Cc1csc(N2CCOCC2)n1)c1ccccc1	3%	10%	7%	.	.	.	.	.
Cc1ccccc1Nc1c(-c2cc(Br)ccc2F)nc2ccccn12	-1%	-5%	.	.	.	.	.	.
COC(=O)c1c(NC(=O)Cc2ccccc2)sc(C)c1C	-8%	-9%	7%	.	.	.	.	.
Cc1ccccc1C(=O)c1cccn1CC(=O)NCCCN1CCc2ccccc2C1	.	.	16µM*	?	-12%	9%	10%	6%
COc1ccc2ccccc2c1C1CC(=O)N2CN(Cc3ccco3)CSC2=C1C#N (stereo not drawn)	-17%	?	?	.	.	.	.	.
Cc1cccc(OCCCn2c(CCNC(=O)C(C)(C)C)nc3ccccc32)c1	-3%	?	.	.	.	.	.	.
Cn1nnc(NC(=S)NC(=O)Cc2ccccc2)n1	.	.	1.6µM*	-13%[38.3 µM]	-5%	-7%	-5%	-1%
CC(=O)Nc1nonc1NC(C)=O	4%	-6%	1%	.	.	.	.	.
CCCCCCC#Cc1cc(OC)c(OC)cc1C(N1CC(C)c2ccccc21)N1CC(C)c2ccccc21 (stereo not drawn)	.	.	-8%[12.9 µM]	.	.	.	.	.
CCC(=O)N1CCc2cc(Br)cc(S(=O)(=O)N(CC)Cc3ccccc3)c21	-2%	-2%	.	.	.	.	.	.
O=c1cc(O)c2sc(Nc3ccc(F)c(Cl)c3)nc2[nH]1	.	.	2µM*	0%[10.4 µM]	4%	?	?	?
CNCCCNC(=O)c1ccc(/C=N/O)nc1	.	.	16µM*	60%	-6%	1%	8%	4%
Cc1noc(C)c1-c1nc(NCc2ccccc2)c2ccccc2n1	-3%	-5%	-9%	.	.	.	.	.
CCc1ccc(S(=O)(=O)NCc2nc3cccnc3n2Cc2ccccc2Cl)cc1	-7%	10%	.	.	.	.	.	.
O=C(Nc1nnc(-c2ccncc2)o1)c1cccc(N2C(=O)CCC2=O)c1	.	.	20µM*	-7%[10.4 µM]	-15%	7%	8%	9%
Cn1c(=O)c2cc(S(=O)(=O)Nc3ccc4c(c3)OCO4)ccc2n(C)c1=O	5%	-8%	1%	.	.	.	.	.
